The text below walks through data of PubChem BioAssay AID540359 (Broad Institute, 2011).

Potency and affinity values are given separately. Activity calls are given as the source filed them. A call without a number means that no potency is given here. The rule behind the calls is not given here.

The target in the test is UDP-galactopyranose mutase (Mycobacterium tuberculosis (strain ATCC 25618 / H37Rv)) (UniProt P9WIQ1). Put plainly: Mycobacterium tuberculosis UGM enzyme inhibition, dose response confirmation, purified biochemical assay (AID 540359). The settings on record: plate reader activity; series mostly up to 50 µM.
UDP-galactopyranose mutase (Mycobacterium tuberculosis (strain ATCC 25618 / H37Rv)), sequence (P9WIQ1 whole entry, looked up): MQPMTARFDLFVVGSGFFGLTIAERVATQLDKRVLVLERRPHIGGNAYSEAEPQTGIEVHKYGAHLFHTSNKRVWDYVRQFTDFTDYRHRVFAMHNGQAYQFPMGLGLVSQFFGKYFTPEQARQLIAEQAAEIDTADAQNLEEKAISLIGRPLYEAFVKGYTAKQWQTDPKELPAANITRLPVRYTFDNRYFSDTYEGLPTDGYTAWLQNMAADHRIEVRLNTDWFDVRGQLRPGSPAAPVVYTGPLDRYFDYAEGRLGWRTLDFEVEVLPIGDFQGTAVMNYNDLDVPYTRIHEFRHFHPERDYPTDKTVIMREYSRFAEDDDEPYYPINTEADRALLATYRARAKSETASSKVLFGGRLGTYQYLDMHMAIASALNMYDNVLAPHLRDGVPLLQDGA
As to `Cn1nc(C(=O)Nc2cc(Cl)ccc2N2CCCC2)c2ccccc2c1=O`, the outcome was inactive.
Take `Cc1ccc(-c2nc3sc(C#N)c(N)n3c(=O)c2C#N)cc1`: the outcome was inactive.
`C=CCn1ccc(=NC=C(C#N)C#N)c2ccccc21`: the molecule was called inactive.
Under `CCOC(=O)/C(C#N)=C1\CC2CCC1(C)C2(C)C` (stereo not drawn) stands “inactive”; under `Brc1ccc(/C=N/c2nc3ccccc3n2CCN2CCOCC2)cc1`, “inactive”.
With `N#Cc1c(-c2ccccc2)ccnc1Oc1ccccc1`, the outcome was inactive.
Under `O=S(=O)(c1ccccc1)N(CC1CO1)c1cc(Cl)ccc1Cl` (stereo not drawn) stands “inactive”.
Take `COc1ccc(C(=O)Oc2ccc(Br)cc2C(=S)N2CCOCC2)cc1`: the molecule was classed as inactive.
For `Cc1c(C(=O)N2CCOCC2)sc(NC(=O)CCl)c1C#N`, the outcome was inactive.
With `COc1ccccc1NC(=O)C1CCN(S(=O)(=O)c2cccs2)CC1`, the result was inactive.
On to `CC1=Nc2ccccc2/C1=C\c1nc(-c2ccc(C(F)(F)F)cc2)oc1O`, for which the molecule was called inactive.
`COc1ccc(N=Cc2c(O)n(-c3cccc(C)n3)c(=O)c3ccccc23)c(OC)c1`: the molecule was classed as inactive.
As to `COc1cccc2c(=O)cn[nH]c12`, the result was inactive.
With `CCN(CC)S(=O)(=O)c1ccc2c(c1)c(=O)c(C(=O)NCc1ccco1)cn2C`, the molecule was classed as inactive.
Consider `COc1cc2c3nnc(-c4ccccc4)c-3cn(Cc3ccccc3F)c2cc1OC`, for which the molecule was called inactive.
Under `Cc1nn(-c2ccccc2)c(Cl)c1C(=O)NCC1CCCO1` (stereo not drawn) stands “inactive”; under `COc1ccc(OC)c(/C=C2\Oc3cc(OCC(=O)N4CCC[C@H]4C(=O)O)ccc3C2=O)c1`, “inactive”; under `COc1ccc(/C=C/C(=O)OCC(=O)NC2CCCCCC2)cc1OC`, “inactive”.
Consider `Cc1n[nH]c(=O)c2c(NC(=O)CSc3nnc(-c4ccco4)n3C)oc(C)c12`, for which the molecule was classed as inactive.
For `N#C/C(=C(/O)CSc1ccccc1C(=O)O)c1nc2ccccc2s1`, the outcome was inactive.
Then `Cc1ccccc1OCCn1cc(C(=S)N2CCCC2)c2ccccc21`, with “inactive”; and `Cc1cc(C(=O)OCC(=O)Nc2c(Cl)cccc2Cl)c(C)o1`, with “inactive”; and `O=C(NC(=S)Nn1cnnc1)c1ccccc1Cl`, with “inactive”.
Then `C=C1c2cc(C)ccc2NC(=O)N1c1ccc(C)cc1`, with “inactive”.
Then `COc1cc(N2CCCC2)c(OC)cc1/C=C(/C#N)c1ccc(Br)cc1`, with “inactive”; and `COc1ccccc1NS(=O)(=O)c1cc(N)ccc1N1CCCC1`, with “inactive”; and `CCC1=NN2C(=N)/C(=C\c3cccn3-c3ccc(OC)cc3)C(=O)N=C2S1`, with “inactive”.
On to `COc1cc2c3nnc(-c4ccc(F)cc4)c-3cn(Cc3ccc(C)cc3)c2cc1OC`, for which the result was inactive.
